Assay results from PubChem BioAssay (Tox21).
Records with an inconclusive call do not appear. Active and inactive are the calls of the source. Unless noted, the call rests on the fitted dose curve; in most records, active means well fitted curve in the direction sought with a large enough effect in the repeat runs; inconclusive means weak or mixed curves; inactive means no such curve, though single readings can be large; an effect the other way counts as inactive or inconclusive.

Legend:
[1] = qHTS assay to test for compound auto fluorescence at 460 nm (blue) in HEK293 cell free culture (AID 720681)
Method in brief: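 Test compounds were pinned into cell-free culture medium (DMEM with 10% FBS) and fluorescence was read directly at Ex/Em 405/460 nm. Signals were expressed as fluorescence equivalents of triamterene, with DMSO vehicle as control.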

[2] = qHTS assay to test for compound auto fluorescence at 535 nm (green) in HEK293 cell free culture (AID 720682)
Method in brief: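 Read-out: 485/535 nm fluorescence intensity, calibrated against fluorescein. Medium only (DMEM + 10% FBS, no cells); test compound or DMSO vehicle added by pintool before plate reading.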

[3] = qHTS assay to test for compound auto fluorescence at 590 nm (red) in HEK293 cell free culture (AID 720683)
Method in brief: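 Tox21 10K library compounds were pinned into cell-free DMEM with 10% FBS and fluorescence was read at excitation 540 nm. Activity is expressed as Rose Bengal sodium equivalency.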

[4] = qHTS assay to test for compound auto fluorescence at 590 nm (red) in HepG2 cell free culture (AID 720684)
Method in brief: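 Red fluorescence (540 nm excitation, 590 nm emission) was measured after compound transfer into cell-free MEM supplemented with 10% FBS. Values are equivalencies against Rose Bengal sodium.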

[5] = qHTS assay to test for compound auto fluorescence at 460 nm (blue) in HepG2 cell free culture (AID 720685)
Method in brief: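 Compound (23 nL) or DMSO pinned into cell-free MEM with 10% FBS; blue fluorescence read at 405/460 nm excitation/emission, expressed as auto-fluorescence equivalency to triamterene.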

[6] = qHTS assay to test for compound auto fluorescence at 535 nm (green) in HepG2 cell free culture (AID 720686)
[7] = qHTS assay to test for compound auto fluorescence at 460 nm (blue) in HepG2 cells (AID 720687)
Method in brief: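 Cells (2,000/well in MEM with 10% FBS) attached overnight at 37 C, then were exposed to compound or DMSO for 1 hr at 37 C, 5% CO2. Fluorescence read at Ex/Em 405/460 nm, expressed as triamterene-equivalent signal.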

[8] = qHTS assay for identifying genotoxic compounds that show differential cytotoxicity against isogenic chicken DT40 cell lines with known DNA damage response pathways - wild type cell line (AID 743012); further: nearly all actives have a fitted effect of over 60% in size
Method in brief: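 First, wild type DT40 cells were plated at 300 per well and equilibrated about 0.5 h at 37 C/5% CO2. Next, compounds in DMSO were added and exposure lasted 40 h. Finally, CellTiter-Glo was added for 30 min at room temperature and luminescence recorded.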

[9] = qHTS assay for identifying genotoxic compounds that show differential cytotoxicity against isogenic chicken DT40 cell lines with known DNA damage response pathways - Rad54/Ku70 mutant cell line (AID 743015); further: nearly all actives have a fitted effect of over 60% in size
[10] = qHTS assay to identify small molecule antagonists of the androgen receptor (AR) signaling pathway - cell viability counter screen (AID 743033; further: nearly all actives have a fitted effect of over 45% in size)
[11] = qHTS assay to identify small molecule antagonists of the androgen receptor (AR) signaling pathway using the MDA cell line - cell viability counter screen (AID 743041; further: nearly all actives have a fitted effect of over 45% in size)
Method in brief: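 MDA-kb2 AR-luc human breast carcinoma cells (MMTV-luciferase, AR/GR responsive) were treated with compounds plus R1881 agonist for 16 h at 37 °C. Viability was read as CellTiter-Fluor fluorescence in the same wells as the reporter assay.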

[12] = biological target: Glucocorticoid receptor (Homo sapiens) (UniProt P04150); assay: qHTS assay to identify small molecule agonists of the glucocorticoid receptor (GR) signaling pathway (AID 720691; active means well fitted activation curve with a large enough effect in the signal ratio in the repeat runs, not every such curve was filed as active; the % refers to the signal ratio)
Method in brief: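 qHTS in GR-bla HeLa cells: 4 h settling at 37 C/5% CO2, 18 h compound incubation at 37 C, 2 h LiveBLAzer B/G FRET substrate at room temperature, fluorescence intensity measured.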

[13] = qHTS assay to identify small molecule antagonists of the glucocorticoid receptor (GR) signaling pathway - cell viability counter screen (AID 720693); further: nearly all actives have a fitted effect of over 55% in size
[14] = qHTS assay for identifying genotoxic compounds that show differential cytotoxicity against isogenic chicken DT40 cell lines with known DNA damage response pathways - Rev3 mutant cell line (AID 743014); further: nearly all actives have a fitted effect of over 55% in size
[15] = biological target: Androgen receptor (Homo sapiens) (UniProt P10275); assay: qHTS assay to identify small molecule agonists of the androgen receptor (AR) signaling pathway (AID 743036; active means well fitted activation curve with a large enough effect in the signal ratio in the repeat runs, with a control signal flat, not every such curve was filed as active; the % refers to the signal ratio)
Method in brief: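 HEK293 cells stably carrying a UAS-driven beta-lactamase reporter (GeneBLAzer AR-UAS-bla-GripTite) were plated at 2,000 cells/well, rested 4 h at 37C, then exposed to compounds in DMSO for 16 h. LiveBLAzer B/G FRET substrate was added for 2 h at room temperature; fluorescence read.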

[16] = biological target: Androgen receptor (Homo sapiens) (UniProt P10275); assay: qHTS assay to identify small molecule agonists of the androgen receptor (AR) signaling pathway using the MDA cell line (AID 743040; further: nearly all actives have a fitted effect of over 20% in size)
Method in brief: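 MDA-kb2 breast carcinoma cells stably carrying an MMTV-driven luciferase reporter (AR- and GR-responsive) were seeded and held 5 h at 37C, 0% CO2, then exposed to compounds in DMSO for 16 h. Luminescence was read 30 min after ONE-Glo addition.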

[17] = biological target: Androgen receptor (Homo sapiens) (UniProt P10275); assay: qHTS assay to identify small molecule antagonists of the androgen receptor (AR) signaling pathway using the MDA cell line (AID 743042; further: nearly all actives have a fitted effect of over 55% in size)
Method in brief: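 MDA-kb2 cells (human breast carcinoma, stably carrying an MMTV-luciferase reporter responsive to AR and GR) were plated at 3,000 cells/well and preincubated 5 hr at 37C, then given compound plus R1881 agonist for 16 h. ONE-Glo luminescence was read.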

[18] = biological target: Glucocorticoid receptor (Homo sapiens) (UniProt P04150); assay: qHTS assay to identify small molecule antagonists of the glucocorticoid receptor (GR) signaling pathway (AID 720692; active means well fitted inhibition curve with a large enough effect in the signal ratio in the repeat runs, not every such curve was filed as active; the % refers to the signal ratio)
Method in brief: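 Inhibition of glucocorticoid signalling is measured in HeLa cells with a GRE-controlled beta-lactamase reporter; cells are co-treated with compound and 5 nM dexamethasone (final) for 18 h before FRET substrate readout.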

[19] = biological target: Androgen receptor (Homo sapiens) (UniProt P10275); assay: qHTS assay to identify small molecule antagonists of the androgen receptor (AR) signaling pathway (AID 743035; active means well fitted inhibition curve with a large enough effect in the signal ratio in the repeat runs, not every such curve was filed as active; the % refers to the signal ratio)
Method in brief: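 Beta-lactamase FRET read (2 h RT incubation with LiveBLAzer B/G) following 16 h of compound plus R1881 treatment of AR-UAS-bla HEK293 cells, which had been pre-incubated 4 h at 37C.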
On the % scale 0 is the no-effect control and ±100 the full control effect.

Chain of Glucocorticoid receptor (Homo sapiens) (P04150 whole entry, looked up): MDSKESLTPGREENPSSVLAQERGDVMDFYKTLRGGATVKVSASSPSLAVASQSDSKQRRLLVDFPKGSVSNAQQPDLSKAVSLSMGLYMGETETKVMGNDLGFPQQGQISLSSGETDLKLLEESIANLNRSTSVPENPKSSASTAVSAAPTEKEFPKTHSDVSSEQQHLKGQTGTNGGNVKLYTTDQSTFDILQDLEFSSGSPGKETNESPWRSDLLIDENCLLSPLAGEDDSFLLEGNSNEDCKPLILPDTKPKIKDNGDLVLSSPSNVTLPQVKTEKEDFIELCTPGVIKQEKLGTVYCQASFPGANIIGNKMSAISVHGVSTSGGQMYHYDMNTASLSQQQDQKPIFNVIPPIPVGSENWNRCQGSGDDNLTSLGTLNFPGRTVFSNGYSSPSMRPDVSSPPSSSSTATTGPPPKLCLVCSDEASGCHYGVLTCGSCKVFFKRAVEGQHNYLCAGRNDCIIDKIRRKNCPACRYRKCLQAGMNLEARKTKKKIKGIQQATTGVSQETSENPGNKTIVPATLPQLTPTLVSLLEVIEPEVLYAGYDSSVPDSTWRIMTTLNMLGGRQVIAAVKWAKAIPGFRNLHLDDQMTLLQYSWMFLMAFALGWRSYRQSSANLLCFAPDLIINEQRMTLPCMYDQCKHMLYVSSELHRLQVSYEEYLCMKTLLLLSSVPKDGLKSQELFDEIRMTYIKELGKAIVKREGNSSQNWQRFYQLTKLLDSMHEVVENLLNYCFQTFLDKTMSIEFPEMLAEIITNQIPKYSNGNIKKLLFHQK
Chain of Androgen receptor (Homo sapiens) (P10275 whole entry, looked up): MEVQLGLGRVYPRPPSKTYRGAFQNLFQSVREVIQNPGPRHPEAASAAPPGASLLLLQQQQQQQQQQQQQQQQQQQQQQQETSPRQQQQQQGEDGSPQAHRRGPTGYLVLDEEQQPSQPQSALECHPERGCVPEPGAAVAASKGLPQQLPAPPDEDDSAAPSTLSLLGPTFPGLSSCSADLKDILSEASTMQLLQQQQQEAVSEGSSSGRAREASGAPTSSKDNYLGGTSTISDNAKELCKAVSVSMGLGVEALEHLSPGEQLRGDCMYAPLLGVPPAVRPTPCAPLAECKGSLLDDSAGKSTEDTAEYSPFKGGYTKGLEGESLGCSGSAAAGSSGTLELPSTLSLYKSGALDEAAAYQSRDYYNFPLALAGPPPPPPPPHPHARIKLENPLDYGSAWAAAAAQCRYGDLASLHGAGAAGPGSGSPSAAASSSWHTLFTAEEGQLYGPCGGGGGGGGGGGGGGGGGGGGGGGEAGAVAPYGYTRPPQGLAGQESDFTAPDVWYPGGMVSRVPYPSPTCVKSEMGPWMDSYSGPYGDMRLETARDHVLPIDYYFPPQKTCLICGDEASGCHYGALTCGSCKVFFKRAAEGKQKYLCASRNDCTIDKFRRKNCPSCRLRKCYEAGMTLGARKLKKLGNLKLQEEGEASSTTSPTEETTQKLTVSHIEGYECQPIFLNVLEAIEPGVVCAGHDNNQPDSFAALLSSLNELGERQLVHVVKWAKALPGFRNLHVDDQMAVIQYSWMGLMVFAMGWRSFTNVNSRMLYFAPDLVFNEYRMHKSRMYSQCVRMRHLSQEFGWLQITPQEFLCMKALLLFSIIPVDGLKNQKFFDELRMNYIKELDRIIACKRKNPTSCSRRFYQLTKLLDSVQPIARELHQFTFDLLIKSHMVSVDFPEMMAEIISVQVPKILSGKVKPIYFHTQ

C=C1CC/C=C(\C)CC[C@@H]2[C@@H]1CC2(C)C
inactive: outcome [1] | outcome [2] | outcome [3] | outcome [4] | outcome [5] | outcome [6] | outcome [7] | Potency [8] | Potency [9] | Potency [10] | Potency [11]

CC(=O)Nc1ccc(S(=O)(=O)Nc2ccc([N+](=O)[O-])cc2)cc1
inactive: outcome [1] | outcome [2] | outcome [3] | outcome [4] | outcome [5] | outcome [6] | outcome [7] | Potency [12] | outcome [13] | Potency [8] | Potency [14] | Potency [9] | Potency [11]

O=C(NCCc1c[nH]c2ccccc12)c1cccnc1
inactive: outcome [1] | outcome [2] | outcome [3] | outcome [4] | outcome [5] | outcome [6] | outcome [7] | Potency [8] | Potency [14] | Potency [10] | outcome [15] | outcome [16] | Potency [11] | Potency [17]

CN1CCN(CC(=O)N2c3ccccc3C(=O)Nc3cccnc32)CC1
inactive: outcome [1] | outcome [2] | outcome [3] | outcome [4] | outcome [5] | outcome [6] | outcome [7] | Potency [12] | outcome [13] | Potency [8] | Potency [14] | Potency [9] | Potency [11]

O=C(NCC(O)CO)c1c(I)c(C(=O)NCC(O)CO)c(I)c(N(CCO)C(=O)CO)c1I (centres undefined)
inactive: fluorescence, % of fluorescent control [1] -0.0567% [at 18.6 µM] | activity change [2] -0.0517% [at 18.6 µM] | fluorescence, % of fluorescent control [3] 0.453% [at 18.6 µM] | fluorescence, % of Rose Bengal [4] 0.343% [at 18.6 µM] | fluorescence, % of fluorescent control [5] -0.1% [at 18.6 µM] | fluorescence, % of fluorescein control [6] -0.0658% [at 18.6 µM] | fluorescence, % of fluorescent control [7] -0.0045% [at 18.6 µM] | Potency [12] | outcome [13] | Potency [8] | Potency [14] | Potency [9] | Potency [10] | Potency [11]

CC(COC(C)(C)C)OCCCO (centres undefined)
inactive: outcome [1] | outcome [2] | outcome [3] | outcome [4] | outcome [5] | outcome [6] | outcome [7] | outcome [13] | Potency [8] | Potency [9] | Potency [10] | Potency [11]

COc1ccc(-c2cc(=O)c3c(O)cc(O[C@@H]4O[C@H](CO[C@@H]5O[C@@H](C)[C@H](O)[C@@H](O)[C@H]5O)[C@@H](O)[C@H](O)[C@H]4O)cc3o2)cc1O
inactive: outcome [1] | outcome [2] | outcome [3] | outcome [5] | outcome [6] | outcome [7] | Potency [12] | outcome [18] | outcome [13] | Potency [8] | Potency [14] | Potency [9] | Potency [10] | Potency [11]

CN(C)CCOCCO
inactive: outcome [1] | outcome [2] | outcome [3] | outcome [4] | outcome [5] | outcome [6] | outcome [7] | Potency [12] | outcome [13] | Potency [8] | Potency [14] | Potency [9] | Potency [10] | Potency [11]

CC(C)(C)c1cc(CCC(=O)NN)cc(C(C)(C)C)c1O
inactive: outcome [1] | outcome [2] | outcome [3] | outcome [4] | outcome [5] | outcome [6] | outcome [7] | outcome [13] | Potency [10] | Potency [11]

COC(=O)CCCCCCCC(=O)OC
inactive: outcome [1] | outcome [2] | outcome [3] | outcome [5] | outcome [6] | outcome [7] | Potency [12] | outcome [18] | outcome [13] | Potency [14] | Potency [9] | Potency [10] | Potency [11]

CC1COc2ccccc2N1 (centres undefined)
inactive: outcome [1] | outcome [2] | outcome [3] | outcome [4] | outcome [5] | outcome [6] | outcome [7] | Potency [12] | outcome [18] | outcome [13] | Potency [14] | Potency [9] | Potency [10] | Potency [11]

Nc1ccc([N+](=O)[O-])c(N)c1
inactive: outcome [1] | outcome [2] | outcome [3] | outcome [5] | outcome [6] | outcome [7] | Potency [12] | outcome [13] | Potency [8] | Potency [14] | Potency [10]

O=C(OCC1(COC(=O)c2cccnc2)CCCC(COC(=O)c2cccnc2)(COC(=O)c2cccnc2)C1O)c1cccnc1
inactive: outcome [1] | outcome [2] | outcome [3] | outcome [4] | outcome [5] | outcome [6] | outcome [7] | Potency [12] | outcome [13] | Potency [8] | Potency [14] | Potency [10] | Potency [11]

O=C(O)CCSSCCC(=O)O
inactive: outcome [1] | outcome [2] | outcome [3] | outcome [4] | outcome [5] | outcome [6] | outcome [7] | Potency [12] | outcome [13] | Potency [8] | Potency [14] | Potency [9] | Potency [10] | Potency [19] | outcome [15] | outcome [16] | Potency [11] | Potency [17]
